# Data: PubChem BioAssay (NCI)
# This is part of a sample that, as a whole, favours compounds with a hit. Of some 83,000 tested, about 20% had one in any assay.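 Assay: single dose, 48 h. Readout: percent growth (0 = no net growth; negative = cell death). Active: <10.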 Values without a mark were called inactive. Active and inactive are the calls of the source.
# Test system: SNB-75 CNS
# Assay: NCI-60 one-dose screen, 48 h (100 = growth as untreated, 0 = no growth, -100 = all killed)
# Settings: 10 µM unless noted
row,Compound,growth
1,O=C(COc1cccc(/C=C2\Oc3ccccc3C2=O)c1)c1ccc([N+](=O)[O-])cc1,81.7%
2,CC[C@]12C=CCN3CC[C@@]4(c5ccc(OC)cc5N(C)[C@H]4[C@@](O)(C(=O)OC)[C@@H]1OC(=O)CCC(=O)N[C@H](Cc1c[nH]c4ccccc14)C(=O)OC)[C@@H]32,-68.8% [100 µM] (active)
3,C=C(C)[C@@H]1CC[C@]2(C(N)=O)CC[C@]3(C)[C@H](CC[C@@H]4[C@@]5(C)C/C(=C/c6cccnc6)[C@H](O)C(C)(C)[C@@H]5CC[C@]43C)[C@@H]12,47.1% [100 µM]
4,CSc1nc2sc3cc(Cl)c(Cl)cc3n2c(=N)c1C#N,69.2%
5,COc1ccc(/C=C2\N=C(Nc3ccccc3)N(NC(=O)c3ccccn3)C2=O)cc1,72.4%
6,O=C(NCCCNC(=O)OCc1ccc2cccc(O)c2n1)OCc1ccc2cccc(O)c2n1,28.4%
7,COc1cc(C(=O)/C=C/c2c(-c3ccc(F)cc3)nc3sccn23)cc(OC)c1OC,32.3%
8,CCCCCCCCCCCCNC(=S)N/N=C/c1ccccc1O,81.1%
9,CCCc1cc2cc(-n3nc(C)c4c3CC(C)(C)CC4=O)cc(NC3CCSCC3)c2c(=O)[nH]1,102%
10,COc1ccc(-c2cc(-c3ccc(OC)c(OC)c3)nc(SCCCCCC(=O)NO)n2)cc1,46.2%
11,CCC(C)[C@H](NC(=O)NC(=O)NC(=O)CI)C(=O)OC (some centres not stated),92.1%
12,CCN(CC)c1ccc(/C=C/c2ccc3cc(C)ccc3[n+]2CC)cc1,7.55% (active)
13,N/C(=N\c1nc2ccccc2[nH]1)NC(=O)Cc1cccc2ccccc12,87.5%
14,CC1(C)CC[C@]2(C(N)=O)CC[C@]3(C)C(=CC[C@@H]4[C@@]5(C)C/C(=C/c6ccncc6)C(=O)C(C)(C)[C@@H]5CC[C@]43C)[C@@H]2C1,-86.4% [100 µM] (active)
15,Cc1ccc(C2=C/C(=C/c3ccc(Br)cc3)C(=O)N2CCc2ccc(S(N)(=O)=O)cc2)cc1,60.9%
16,Cc1ccc(NCCN2CCCCC2)c2c(=O)c3ccccc3sc12,38.7%
17,CC1(C)CC(=O)c2c(ccc(C(=O)C[C@@H](N)CO)c2N)O1,63.5%
18,CCCCC1COc2cccc3c2N1C=C/C3=C\C(=O)n1ccc2ccccc21 (configuration not stated),14.5%
19,CC(C)CSc1ncnc2nc[nH]c12,101%

row,Compound,growth
1,CC1(C)CC[C@]2(C(=O)O)CC[C@]3(C)C(=CC[C@@H]4[C@@]5(C)C/C(=C/c6cccnc6)[C@H](O)C(C)(C)[C@@H]5CC[C@]43C)[C@@H]2C1,19.5% [100 µM]
2,COc1ccc(C=C2c3ccccc3-c3ccccc32)cc1,43.3%
3,C#C[C@]1(O)CC[C@H]2[C@@H]3CC=C4c5nc(Nc6ccc(OC)cc6OC)sc5CC[C@]4(C)[C@H]3CC[C@@]21C,-53.6% (active)
4,CCOC(=O)c1nn(C2CCCCO2)c2ccc(NC(=O)CSc3nc4ccccc4c(=O)[nH]3)cc12 (configuration not stated),68.5%
5,O=c1[nH]cnc2c1ccn2C1OC(CO)C(O)C1O (configuration not stated),74.6%
6,CCOC(=O)C(=Cc1ccccc1[N+](=O)[O-])C(=O)OCC,-7.8% (active)
7,Cc1cc(C)c(S(=O)(=O)/N=c2/n(-c3ccccc3)nc3n2CCN3C2=NCCN2)c(C)c1,74.3%
8,COC(=O)c1cc2c(=O)[nH]cc3c2c(n1)CCC3,104%
9,Cn1cc(-c2noc(C(=O)c3cn(C)c4ncccc34)n2)c2ccccc21,60.4%
10,O=c1cc(-c2ccccc2)oc2cc(OCc3cn(Cc4ccc(F)cc4)nn3)cc(O)c12,-65.9% [100 µM] (active)
11,Cc1ccc(Cn2c(O)c(N=NC(=O)c3ccc(S(N)(=O)=O)cc3)c3ccccc32)cc1,92.4%
12,CC[C@]12C=CCN3CC[C@@]4(c5ccc(OC)cc5N(C)[C@H]4[C@@](O)(C(=O)OC)[C@@H]1OC(=O)CCC(=O)O[C@H]1CC[C@H]4[C@@H]5CCC6=CC(=O)CC[C@@H]6[C@H]5CC[C@]14C)[C@@H]32,-27.2% [100 µM] (active)
13,CCC(Br)(CC)C(=O)c1ccc(OCC(=O)O)c(Cl)c1Cl,92.7%
14,Oc1c(CNCCNCc2cc(Cl)cc(Cc3ccccc3)c2O)cc(Cl)cc1Cc1ccccc1,28.4%
15,CCc1ccc(-c2ccc(COc3ccc(CC4SC(=O)NC4=O)cc3)cc2)cc1 (configuration not stated),76.2%
16,Cn1cc(-c2noc(-c3cn(C)c4ncc(F)cc34)n2)c2ccccc21,1.91% (active)
17,Clc1ccc2nc(-c3ccc(-c4ccc(/C=N/NC5=NCCN5)cc4)s3)cn2c1,83.9%
18,CC(C)CCSc1nc(N)nc2nc[nH]c12,101%
